An excerpt weighted towards active compounds, which were near 3.9% of everything screened.
AHR act: activators of human aryl hydrocarbon receptor; AID 2796; hit rate 2.5% among 320,000; P35869; AHR-responsive luciferase reporter cells, luminescence; activation, % at 5 µM; in the data active = activation above about 47%;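 also: 0% = vehicle wells and 100% = reference agonist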
HGIII-sPLA2 inh: Inhibits HGIII-sPLA2 liposome hydrolysis, primary screen; Q9NZ20; QFRET BODIPY PC-A2 liposome hydrolysis, fluorescence; inhibition, % at 12.2 µM; hit rate 0.56% among 370,000; AID 743126;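 active = inhibition above mean plus 3 SD of compounds lying within the high and low control bounds, cut at about 19% in these data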;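 also: 0% = median of test compound wells and 100% = no enzyme DMSO wells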
PLCb3 inh: blocks human PLC-beta3 enzyme activity; AID 720704; inhibition, % at 12.2 µM; Q01970; hit rate 0.18% among 370,000; Purified PLC-beta3, fluorogenic substrate, fluorescence; in the data active = inhibition above about 11%;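 also: 0% = median of compound wells on plate and 100% = full blocker control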
Yeast superoxide: lowers age-related superoxide in aged yeast cells; AID 2690; S. cerevisiae aged cells, superoxide DHE fluorescence; active compounds read low; hit rate 0.18% among 330,000; superoxide response (% of plate mean), % at 10 µM;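 active = superoxide response under a set limit, about three screen SD below normal, cut at about 65% in these data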;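 also: yeast aged for seven days with compound at 30 °C before DHE staining; 100% = average MFI of all compound-treated wells on the plate with controls excluded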
HIF act: HIF pathway transcriptional activation; activation, % at 7.5 µM (by protocol); hit rate 0.32% among 300,000; U2OS HRE-luciferase reporter, luminescence; normalized: DMSO 0%, desferrioxamine 100%;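 active = mean activation of at least 10% of the iron chelator positive control signal, with at least half of replicates also reaching 10%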
PLCg1 inh: blocks human PLC-gamma1 enzyme activity | P19174 | purified PLC-gamma1, fluorogenic substrate, fluorescence | inhibition, % at 12.2 µM | hit rate 0.84% among 370,000; in the data active = inhibition above about 9.5%
AHR act cf: human AHR activation, confirmation | shares compounds with AHR act | human cells, AHR-responsive luciferase reporter, luminescence | activation, % at 9 µM | hit rate 87% among 2,300 | AID 2845; in the data active = activation above about 49%;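 also: HepG2 hepatoma cells carrying a DRE-driven firefly luciferase reporter; 0% = vehicle wells and 100% = reference agonist wells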
PXR counter: activates human PXR in AHR activator counter-screen; hit rate 88% among 2,300; cell-based PXR reporter, luciferase luminescence; shares compounds with AHR act; activation, % at 11.6 µM; in the data active = activation above about 11%;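 also: human hepatoma DPX-2 cells expressing full-length human PXR; 0% = DMSO and 100% = reference agonist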
An asterisk follows results filed as active.

What do the screens show for `CCOC1=C2CN(S(=O)(=O)c3ccc(C)cc3)[C@H](c3ccccc3)C[C@@H]2N(S(=O)(=O)c2ccc(Br)cc2)[C@H](c2ccccc2)C1`?
HGIII-sPLA2 inh: 6.6; PLCb3 inh: -0.6; PLCg1 inh: -0.9

Results for COc1ccc(CNS(=O)(=O)/C=C/c2ccc(OC)cc2CNC(=O)OC(C)(C)C)cc1 ?
HGIII-sPLA2 inh: -11.1; PLCb3 inh: 3.7; PLCg1 inh: -0.1

Results for C/C(CC(=O)Nc1ccc(N(C)C)cc1)=N\NC(=O)c1ccc([N+](=O)[O-])cc1 ?
HGIII-sPLA2 inh: 10.6; PLCb3 inh: -6.7; Yeast superoxide: 101.2; HIF act: -31.6; PLCg1 inh: 0.2

What do the screens show for `O=c1cc(-c2ccccc2)oc2ccc(Br)cc12`?
AHR act: 98.8*; HGIII-sPLA2 inh: -3.3; PLCb3 inh: -0.4; Yeast superoxide: 86.5; PLCg1 inh: 0.6; AHR act cf: 79.6*; PXR counter: 39.1*

Results for O=C(NNC(=O)c1ccccc1-n1cccc1)c1ccccc1 ?
AHR act: 80.6*; HGIII-sPLA2 inh: 2.5; PLCb3 inh: 3.7; Yeast superoxide: 93.9; HIF act: 0.4; PLCg1 inh: 1.9; AHR act cf: 93.1*; PXR counter: 12.2*

How did N/C(=N\c1nc2ccccc2o1)NC(=O)c1ccccc1Br do in these assays?
AHR act: 95.3*; HGIII-sPLA2 inh: 4.7; PLCb3 inh: -5.7; Yeast superoxide: 96.8; HIF act: 1.5; PLCg1 inh: 0.6; AHR act cf: 42.8; PXR counter: 28.1*

How did COc1ccccc1-c1nnc(NC(C)=O)s1 do in these assays?
AHR act: 81.9*; HGIII-sPLA2 inh: 4.4; PLCb3 inh: -0.6; Yeast superoxide: 90.9; HIF act: 1.7; PLCg1 inh: 0.1; AHR act cf: 59.3*

How did O=C(Nc1ccccn1)c1ccc2ccccc2n1 do in these assays?
AHR act: 84.2*; HGIII-sPLA2 inh: 0.7; PLCb3 inh: 0.1; Yeast superoxide: 93.8; HIF act: 4.0; PLCg1 inh: -2.0; AHR act cf: 167.9*; PXR counter: 24.0*

Results for N/C(=N\c1nc2ccccc2o1)NC(=O)c1ccc(F)cc1 ?
AHR act: 82.8*; HGIII-sPLA2 inh: 1.6; PLCb3 inh: -0.9; Yeast superoxide: 120.3; HIF act: 0.1; PLCg1 inh: -0.5; AHR act cf: 144.8*; PXR counter: 29.6*

What do the screens show for `CC(=O)N1CCc2cc(S(=O)(=O)NC3CCN(C(=O)C(C)(C)C)CC3)ccc21`?
HGIII-sPLA2 inh: 3.0; PLCb3 inh: -0.3; PLCg1 inh: 1.3

What do the screens show for `Cc1cc(NS(=O)(=O)c2ccc(Nc3nc(-c4ccc(C)c(C)c4)cs3)cc2)no1`?
AHR act: -0.1; HGIII-sPLA2 inh: -119.2; PLCb3 inh: -7.9; Yeast superoxide: 115.5; HIF act: 0.3; PLCg1 inh: -6.0

What do the screens show for `O=C(CSc1nnc(-c2cccc(Cl)c2)n1Cc1ccco1)c1ccc(F)cc1`?
HGIII-sPLA2 inh: -52.1; PLCb3 inh: -1.1; PLCg1 inh: -0.9

Results for CCOC(=O)N1CCN(S(=O)(=O)N2CCCC(C(=O)NCc3cc(OC)ccc3OC)C2)CC1 (stereo not given) ?
HGIII-sPLA2 inh: 11.2; PLCb3 inh: 4.8; PLCg1 inh: 5.4

What do the screens show for `Cc1ccc(C2=NN(C(=O)CSc3nc4ncc(Cl)cc4[nH]3)C(c3ccco3)C2)cc1` (stereo not given)?
AHR act: 44.1; HGIII-sPLA2 inh: -5.3; PLCb3 inh: -0.1; Yeast superoxide: 115.8; HIF act: 0.0; PLCg1 inh: 5.7

How did COC(=O)/C(=C/c1ccc2c(c1)c1ccccc1n2C)NC(=O)c1ccccc1 do in these assays?
AHR act: 82.1*; HGIII-sPLA2 inh: -11.9; PLCb3 inh: -95.7; Yeast superoxide: 87.6; HIF act: 1.7; PLCg1 inh: -89.7; AHR act cf: 104.4*; PXR counter: 96.7*

Results for Cc1cccc(C)c1OCc1nc2ccccc2c(=O)n1/N=C/c1c[nH]c2ccccc12 ?
AHR act: 102.1*; HGIII-sPLA2 inh: -9.1; PLCb3 inh: -10.7; Yeast superoxide: 91.2; HIF act: 0.2; PLCg1 inh: -5.9; AHR act cf: 32.2; PXR counter: 112.1*

How did Cc1cccc2sc(NC(=O)C3CSC4(C)CCC(=O)N34)nc12 (stereo not given) do in these assays?
AHR act: 21.3; HGIII-sPLA2 inh: -5.6; PLCb3 inh: -5.9; Yeast superoxide: 110.9; HIF act: 0.0; PLCg1 inh: 0.6

Results for Cn1c(-c2ccc(Br)o2)nc2cc(Br)ccc21 ?
AHR act: 116.3*; HGIII-sPLA2 inh: 6.1; PLCb3 inh: 2.8; Yeast superoxide: 90.7; PLCg1 inh: -2.5; AHR act cf: 125.5*; PXR counter: 20.5*

What do the screens show for `CC(=O)c1cc(O)c2ccccc2c1O`?
AHR act: 89.7*; HGIII-sPLA2 inh: -4.1; PLCb3 inh: -75.9; Yeast superoxide: 116.8; HIF act: 0.0; PLCg1 inh: -56.9; AHR act cf: 117.7*; PXR counter: 9.0

How did Cc1cc(N2CCN(S(C)(=O)=O)C[C@@H]2C)ccc1N1CCN(Cc2ccccc2)[C@@H](C)C1 do in these assays?
HGIII-sPLA2 inh: -8.5; PLCb3 inh: -3.1; PLCg1 inh: 1.0

How did CN1C(=O)c2cccc(NC(=O)Cc3ccccc3)c2C1=O do in these assays?
AHR act: 156.4*; HGIII-sPLA2 inh: 3.1; PLCb3 inh: -86.8; Yeast superoxide: 82.3; HIF act: -0.1; PLCg1 inh: -65.2; AHR act cf: 51.1*; PXR counter: 14.1*

What do the screens show for `CSc1nc2[nH]c3c(c2c2nnnn12)CCCC3`?
AHR act: 115.6*; HGIII-sPLA2 inh: 2.1; PLCb3 inh: inactive; Yeast superoxide: 92.8; HIF act: 0.2; PLCg1 inh: inactive; AHR act cf: 106.9*; PXR counter: 44.3*

How did CCC/C(=N\NC(=O)C1CC1)c1ccccc1 do in these assays?
AHR act: 21.0; HGIII-sPLA2 inh: 1.0; PLCb3 inh: -0.9; Yeast superoxide: 91.5; HIF act: 1.2; PLCg1 inh: 4.1

What do the screens show for `O=C(O)c1ccccc1-c1nc2ccccc2[nH]1`?
AHR act: 3.8; HGIII-sPLA2 inh: -0.9; PLCb3 inh: -5.2; Yeast superoxide: 113.9; HIF act: 0.1; PLCg1 inh: -5.7

What do the screens show for `CCN(CC)C(=O)c1sc2nc(-c3ccccn3)[nH]c(=O)c2c1C`?
AHR act: 83.2*; HGIII-sPLA2 inh: 5.2; PLCb3 inh: -70.0; Yeast superoxide: 104.9; HIF act: 0.0; PLCg1 inh: -46.6; AHR act cf: 40.8; PXR counter: 52.0*

Results for COc1ccc(/C=N/N(C)C2=NCCN2)c(OC)c1OC ?
AHR act: 17.9; HGIII-sPLA2 inh: 2.0; PLCb3 inh: 0.8; Yeast superoxide: 101.5; HIF act: -0.2; PLCg1 inh: 2.2

Bioassay records from PubChem.
